Test in all cases: DAPPL (digital affinity profiling via proximity ligation, sequencing); 10 mM Tris-HCl pH 7.5, 50 mM NaCl, 1 mM DTT, 4% glycerol, room temperature, 30 min; GST-TFs on glutathione beads, 16-mer random dsDNA library, 0.1% formaldehyde crosslink after washing; high values mean tight binding
In one assay the target is T1, FLI1 (Homo sapiens, UniProt Q01543 1-452).
T1 sequence: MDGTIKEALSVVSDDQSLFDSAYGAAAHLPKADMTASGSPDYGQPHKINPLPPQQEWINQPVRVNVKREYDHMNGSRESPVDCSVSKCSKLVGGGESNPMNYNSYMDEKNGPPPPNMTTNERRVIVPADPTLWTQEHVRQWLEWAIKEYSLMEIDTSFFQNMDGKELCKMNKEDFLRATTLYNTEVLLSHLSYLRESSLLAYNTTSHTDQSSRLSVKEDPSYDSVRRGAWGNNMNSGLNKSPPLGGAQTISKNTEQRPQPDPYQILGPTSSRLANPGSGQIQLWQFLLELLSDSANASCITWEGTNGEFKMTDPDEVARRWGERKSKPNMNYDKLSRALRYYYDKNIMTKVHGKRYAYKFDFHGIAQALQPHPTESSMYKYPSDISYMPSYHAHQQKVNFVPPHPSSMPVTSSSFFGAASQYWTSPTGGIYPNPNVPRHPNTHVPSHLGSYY
Particulars: protein: recombinant; tags: N-terminal GST; dsDNA, one strand shown. In a few lines: (§1)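 In yeast, human transcription factors were expressed with a GST fusion, then pulled down on glutathione beads and given DNA barcodes. Pooled with a tag-only sample, they were exposed to 200 nmole of a 16-mer random double-stranded DNA library (Tris/NaCl/DTT/glycerol buffer, room temperature, 30 min), washed, crosslinked with 0.1% formaldehyde, proximity-ligated using BsaI/T4 ligase for 1 h at 37 °C, PCR-amplified and read on an Illumina NextSeq500. Each hexamer's frequency of reads for a factor, divided by the matching frequency for the tag-only sample, gives the binding signal.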

A further assay deals with T2, ELK1 (Homo sapiens, UniProt P19419 1-428).
T2 sequence: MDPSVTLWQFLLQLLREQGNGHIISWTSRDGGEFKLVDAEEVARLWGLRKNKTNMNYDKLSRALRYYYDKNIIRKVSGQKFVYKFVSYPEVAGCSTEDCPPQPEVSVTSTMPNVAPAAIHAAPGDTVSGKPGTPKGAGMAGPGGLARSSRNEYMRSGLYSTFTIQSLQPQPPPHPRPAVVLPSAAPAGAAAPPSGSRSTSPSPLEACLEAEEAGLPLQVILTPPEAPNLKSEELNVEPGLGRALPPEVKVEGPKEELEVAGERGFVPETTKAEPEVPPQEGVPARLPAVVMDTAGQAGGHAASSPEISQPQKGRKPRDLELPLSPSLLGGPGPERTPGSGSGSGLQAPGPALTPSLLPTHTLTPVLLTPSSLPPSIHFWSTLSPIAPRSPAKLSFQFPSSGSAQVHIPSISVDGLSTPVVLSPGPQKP
Particulars: protein: recombinant; tags: N-terminal GST; dsDNA, one strand shown. The procedure, abridged:
as §1

For the next assay, the target named is T3, GABPA (Homo sapiens, UniProt Q06546 1-454).
T3 sequence: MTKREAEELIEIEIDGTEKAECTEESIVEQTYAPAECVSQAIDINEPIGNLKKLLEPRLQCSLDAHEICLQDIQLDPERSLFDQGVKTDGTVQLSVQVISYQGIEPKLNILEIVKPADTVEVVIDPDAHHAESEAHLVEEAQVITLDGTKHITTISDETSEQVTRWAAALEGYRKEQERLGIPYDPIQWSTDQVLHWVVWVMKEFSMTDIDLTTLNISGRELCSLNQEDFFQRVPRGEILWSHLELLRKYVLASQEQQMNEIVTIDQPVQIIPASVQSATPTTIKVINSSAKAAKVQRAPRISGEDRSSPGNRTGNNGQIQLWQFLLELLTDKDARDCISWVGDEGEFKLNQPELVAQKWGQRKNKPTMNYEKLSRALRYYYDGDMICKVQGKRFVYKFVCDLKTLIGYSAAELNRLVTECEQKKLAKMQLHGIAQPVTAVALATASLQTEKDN
Particulars: protein: recombinant; tags: N-terminal GST; dsDNA, one strand shown. In a few lines:
as §1

The target in the next assay is T4, ERG (Homo sapiens, UniProt P11308 1-479).
T4 sequence: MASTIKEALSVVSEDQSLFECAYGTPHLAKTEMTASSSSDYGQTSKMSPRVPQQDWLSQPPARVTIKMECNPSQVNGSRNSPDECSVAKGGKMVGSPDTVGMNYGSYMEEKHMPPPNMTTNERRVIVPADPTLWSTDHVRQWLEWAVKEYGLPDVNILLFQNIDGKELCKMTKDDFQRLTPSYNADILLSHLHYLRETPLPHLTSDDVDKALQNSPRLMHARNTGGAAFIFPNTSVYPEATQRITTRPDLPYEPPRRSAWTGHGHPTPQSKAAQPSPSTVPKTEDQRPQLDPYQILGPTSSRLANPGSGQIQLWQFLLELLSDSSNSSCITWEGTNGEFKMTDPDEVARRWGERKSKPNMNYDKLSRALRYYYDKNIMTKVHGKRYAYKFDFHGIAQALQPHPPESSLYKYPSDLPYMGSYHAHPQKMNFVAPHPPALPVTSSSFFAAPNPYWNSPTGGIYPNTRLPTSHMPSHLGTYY
The following applies: protein: recombinant; tags: N-terminal GST; dsDNA, one strand shown. In a few lines: as §1

The target of a further assay is ELF1 (Homo sapiens, UniProt P32519 1-619). Particulars: protein: recombinant; tags: N-terminal GST; dsDNA, one strand shown. The procedure, abridged:
as §1

The target in another assay is T5, EHF (Homo sapiens, UniProt Q9NZC4 1-300).
T5 sequence: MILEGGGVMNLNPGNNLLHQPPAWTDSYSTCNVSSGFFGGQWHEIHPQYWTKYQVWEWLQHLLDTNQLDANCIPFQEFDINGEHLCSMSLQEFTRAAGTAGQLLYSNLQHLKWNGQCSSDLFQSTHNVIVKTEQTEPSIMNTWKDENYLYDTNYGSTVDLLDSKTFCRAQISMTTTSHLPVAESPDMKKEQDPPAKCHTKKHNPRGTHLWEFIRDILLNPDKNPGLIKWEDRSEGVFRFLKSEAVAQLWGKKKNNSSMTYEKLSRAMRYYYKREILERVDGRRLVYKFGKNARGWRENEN
The following applies: protein: recombinant; tags: N-terminal GST; dsDNA, one strand shown. In a few lines: as §1

The target in the next assay is SPI1 (Homo sapiens, UniProt P17947 1-270). The following applies: protein: recombinant; tags: N-terminal GST; dsDNA, one strand shown. The procedure, abridged:
as §1

A further assay concerns the target SPIB (Homo sapiens, UniProt Q01892 1-262). The following applies: protein: recombinant; tags: N-terminal GST; dsDNA, one strand shown. In a few lines:
as §1

A further assay has as its target T6, ELK3 (Homo sapiens, UniProt P41970 1-407).
T6 sequence: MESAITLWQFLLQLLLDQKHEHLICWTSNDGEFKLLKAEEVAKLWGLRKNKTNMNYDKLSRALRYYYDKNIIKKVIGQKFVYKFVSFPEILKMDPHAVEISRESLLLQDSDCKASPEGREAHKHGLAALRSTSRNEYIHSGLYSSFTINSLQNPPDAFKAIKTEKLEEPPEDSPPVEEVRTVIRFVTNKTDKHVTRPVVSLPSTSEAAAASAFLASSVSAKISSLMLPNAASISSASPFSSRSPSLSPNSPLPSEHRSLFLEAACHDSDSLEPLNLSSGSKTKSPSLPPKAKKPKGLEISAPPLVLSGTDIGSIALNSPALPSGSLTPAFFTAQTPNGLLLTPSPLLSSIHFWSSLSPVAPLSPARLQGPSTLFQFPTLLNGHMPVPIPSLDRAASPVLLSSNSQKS
The following applies: protein: recombinant; tags: N-terminal GST; dsDNA, one strand shown. The procedure, abridged: as §1

The target in the next assay is T7, FEV (Homo sapiens, UniProt Q99581 1-238).
T7 sequence: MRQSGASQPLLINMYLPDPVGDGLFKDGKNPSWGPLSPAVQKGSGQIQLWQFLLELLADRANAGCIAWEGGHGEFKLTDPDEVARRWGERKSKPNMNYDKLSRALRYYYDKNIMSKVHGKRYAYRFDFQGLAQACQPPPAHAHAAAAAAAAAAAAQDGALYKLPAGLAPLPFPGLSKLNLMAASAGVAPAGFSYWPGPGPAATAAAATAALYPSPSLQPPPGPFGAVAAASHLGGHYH
Particulars: protein: recombinant; tags: N-terminal GST; dsDNA, one strand shown. In a few lines: as §1

A further assay addresses ETV5 (Homo sapiens, UniProt P41161 1-510). The following applies: protein: recombinant; tags: N-terminal GST; dsDNA, one strand shown. In a few lines: as §1
Another assay deals with HSF1 (Homo sapiens, UniProt Q00613 1-529). Particulars: protein: recombinant; tags: N-terminal GST; chain copies: 3; dsDNA, one strand shown. In a few lines:
as §1

The target of another assay is T8, SPIC (Homo sapiens, UniProt Q8N5J4 1-248).
T8 sequence: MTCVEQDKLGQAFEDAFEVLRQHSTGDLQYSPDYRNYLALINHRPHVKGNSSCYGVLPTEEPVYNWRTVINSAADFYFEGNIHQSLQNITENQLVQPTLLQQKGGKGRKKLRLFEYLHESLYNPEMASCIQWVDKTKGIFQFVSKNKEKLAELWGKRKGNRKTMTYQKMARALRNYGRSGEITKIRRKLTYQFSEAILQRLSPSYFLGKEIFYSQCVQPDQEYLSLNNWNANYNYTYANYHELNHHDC
Particulars: protein: recombinant; tags: N-terminal GST; dsDNA, one strand shown. The procedure, abridged:
as §1

The target in the next assay is ELF4 (Homo sapiens, UniProt Q99607 1-663). Particulars: protein: recombinant; tags: N-terminal GST; dsDNA, one strand shown. In a few lines: as §1
ELF4, sequence (Q99607 whole entry): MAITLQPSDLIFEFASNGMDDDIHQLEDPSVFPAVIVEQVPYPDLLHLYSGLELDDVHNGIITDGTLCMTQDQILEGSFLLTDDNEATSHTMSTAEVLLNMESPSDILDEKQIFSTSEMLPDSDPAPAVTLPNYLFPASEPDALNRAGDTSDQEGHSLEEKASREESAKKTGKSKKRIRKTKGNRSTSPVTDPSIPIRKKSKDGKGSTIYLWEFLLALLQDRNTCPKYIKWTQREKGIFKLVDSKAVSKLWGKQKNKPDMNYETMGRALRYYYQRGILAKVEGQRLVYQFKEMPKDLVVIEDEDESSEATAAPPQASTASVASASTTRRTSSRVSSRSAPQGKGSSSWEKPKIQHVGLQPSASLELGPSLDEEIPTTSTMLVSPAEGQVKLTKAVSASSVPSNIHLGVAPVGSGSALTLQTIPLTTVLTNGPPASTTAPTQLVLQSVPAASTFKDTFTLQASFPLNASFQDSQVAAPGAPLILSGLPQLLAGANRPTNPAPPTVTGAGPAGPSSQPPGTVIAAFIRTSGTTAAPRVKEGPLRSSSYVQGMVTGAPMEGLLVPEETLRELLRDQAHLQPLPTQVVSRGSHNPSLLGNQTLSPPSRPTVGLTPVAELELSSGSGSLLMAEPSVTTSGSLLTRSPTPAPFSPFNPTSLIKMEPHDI
The target in the next assay is T9, ELK4 (Homo sapiens, UniProt P28324-2 1-405).
T9 sequence: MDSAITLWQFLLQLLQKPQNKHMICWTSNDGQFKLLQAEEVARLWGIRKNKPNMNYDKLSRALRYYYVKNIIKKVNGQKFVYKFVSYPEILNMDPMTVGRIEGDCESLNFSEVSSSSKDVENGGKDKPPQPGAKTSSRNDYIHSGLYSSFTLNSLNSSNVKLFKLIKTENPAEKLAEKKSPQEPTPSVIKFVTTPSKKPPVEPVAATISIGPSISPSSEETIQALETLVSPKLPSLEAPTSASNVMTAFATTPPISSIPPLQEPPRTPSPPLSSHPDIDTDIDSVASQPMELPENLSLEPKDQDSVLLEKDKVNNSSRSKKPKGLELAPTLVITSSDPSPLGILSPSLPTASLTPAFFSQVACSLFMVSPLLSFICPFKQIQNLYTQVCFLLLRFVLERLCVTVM
The following applies: protein: recombinant; tags: N-terminal GST; dsDNA, one strand shown. The procedure, abridged: as §1

A further assay concerns the target T10, ETV2 (Homo sapiens, UniProt O00321 1-342).
T10 sequence: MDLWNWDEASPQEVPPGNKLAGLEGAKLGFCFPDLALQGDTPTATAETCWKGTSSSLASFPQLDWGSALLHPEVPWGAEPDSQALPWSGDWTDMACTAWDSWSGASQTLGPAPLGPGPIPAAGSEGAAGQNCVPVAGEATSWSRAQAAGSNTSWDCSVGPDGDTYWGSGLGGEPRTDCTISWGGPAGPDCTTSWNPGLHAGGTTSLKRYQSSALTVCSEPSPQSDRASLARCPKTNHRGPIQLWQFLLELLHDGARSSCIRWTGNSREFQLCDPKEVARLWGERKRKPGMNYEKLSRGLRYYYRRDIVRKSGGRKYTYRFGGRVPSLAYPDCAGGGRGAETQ
The following applies: protein: recombinant; tags: N-terminal GST; dsDNA, one strand shown. The procedure, abridged: as §1

The target in a further assay is T11, ELF3 (Homo sapiens, UniProt P78545 1-371).
T11 sequence: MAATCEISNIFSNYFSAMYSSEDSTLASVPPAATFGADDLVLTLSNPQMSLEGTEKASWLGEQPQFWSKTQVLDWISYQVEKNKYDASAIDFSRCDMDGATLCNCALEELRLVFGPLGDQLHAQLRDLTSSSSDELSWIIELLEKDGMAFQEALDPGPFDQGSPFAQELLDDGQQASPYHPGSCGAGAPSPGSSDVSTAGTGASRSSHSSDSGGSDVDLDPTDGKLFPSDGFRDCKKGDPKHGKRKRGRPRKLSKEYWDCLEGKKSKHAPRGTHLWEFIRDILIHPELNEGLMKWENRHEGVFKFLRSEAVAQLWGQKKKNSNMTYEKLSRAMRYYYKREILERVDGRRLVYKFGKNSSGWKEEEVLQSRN
The following applies: protein: recombinant; tags: N-terminal GST; dsDNA, one strand shown. The procedure, abridged:
as §1

The target in a further assay is CRX (Homo sapiens, UniProt O43186 1-299). Particulars: protein: recombinant; tags: N-terminal GST; dsDNA, one strand shown. The procedure, abridged:
as §1

A further assay deals with ETV1 (Homo sapiens, UniProt P50549 1-477). Particulars: protein: recombinant; tags: N-terminal GST; dsDNA, one strand shown. The procedure, abridged:
as §1

Binding signal data for one sequence are collected here from publication PMC7862700, “An all-to-all approach to the identification of sequence-specific readers for epigenetic DNA modifications on cytosine”.

ETV1, sequence (P50549 whole entry): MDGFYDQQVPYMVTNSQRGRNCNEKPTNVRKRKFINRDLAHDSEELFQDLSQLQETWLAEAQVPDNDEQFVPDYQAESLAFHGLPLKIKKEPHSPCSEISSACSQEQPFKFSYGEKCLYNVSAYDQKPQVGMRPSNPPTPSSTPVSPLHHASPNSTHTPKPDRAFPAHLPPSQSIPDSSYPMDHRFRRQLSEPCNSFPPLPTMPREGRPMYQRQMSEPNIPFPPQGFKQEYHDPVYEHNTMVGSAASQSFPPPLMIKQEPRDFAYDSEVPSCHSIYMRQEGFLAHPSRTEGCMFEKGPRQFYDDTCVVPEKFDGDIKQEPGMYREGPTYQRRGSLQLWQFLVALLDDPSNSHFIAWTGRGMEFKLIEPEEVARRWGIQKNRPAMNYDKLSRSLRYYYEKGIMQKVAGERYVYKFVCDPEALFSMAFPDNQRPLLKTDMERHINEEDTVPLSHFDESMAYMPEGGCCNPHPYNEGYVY
CRX, sequence (O43186 whole entry): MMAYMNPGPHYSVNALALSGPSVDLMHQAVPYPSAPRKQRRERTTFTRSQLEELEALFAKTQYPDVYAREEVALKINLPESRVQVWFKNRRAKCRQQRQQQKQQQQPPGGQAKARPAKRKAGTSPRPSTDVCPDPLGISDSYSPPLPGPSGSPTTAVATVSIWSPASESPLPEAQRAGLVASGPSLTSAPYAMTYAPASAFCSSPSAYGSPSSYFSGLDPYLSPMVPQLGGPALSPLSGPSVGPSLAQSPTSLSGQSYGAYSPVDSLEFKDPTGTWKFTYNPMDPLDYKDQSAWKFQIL
HSF1, sequence (Q00613 whole entry): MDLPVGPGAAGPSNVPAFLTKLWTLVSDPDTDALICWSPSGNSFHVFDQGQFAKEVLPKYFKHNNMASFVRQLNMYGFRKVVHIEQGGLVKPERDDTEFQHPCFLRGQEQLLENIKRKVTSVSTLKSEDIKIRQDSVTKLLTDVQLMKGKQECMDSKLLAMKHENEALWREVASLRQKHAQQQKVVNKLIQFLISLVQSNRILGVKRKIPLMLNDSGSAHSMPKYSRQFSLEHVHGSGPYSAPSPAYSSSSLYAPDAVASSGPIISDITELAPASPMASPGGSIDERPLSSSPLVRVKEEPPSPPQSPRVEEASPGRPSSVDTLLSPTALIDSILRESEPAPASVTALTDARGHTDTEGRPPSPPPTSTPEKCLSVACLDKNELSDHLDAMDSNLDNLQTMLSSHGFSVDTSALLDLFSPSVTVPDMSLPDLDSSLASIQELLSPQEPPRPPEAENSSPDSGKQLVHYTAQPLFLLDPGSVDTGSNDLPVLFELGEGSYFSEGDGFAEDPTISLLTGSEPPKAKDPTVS
SPIB, sequence (Q01892 whole entry): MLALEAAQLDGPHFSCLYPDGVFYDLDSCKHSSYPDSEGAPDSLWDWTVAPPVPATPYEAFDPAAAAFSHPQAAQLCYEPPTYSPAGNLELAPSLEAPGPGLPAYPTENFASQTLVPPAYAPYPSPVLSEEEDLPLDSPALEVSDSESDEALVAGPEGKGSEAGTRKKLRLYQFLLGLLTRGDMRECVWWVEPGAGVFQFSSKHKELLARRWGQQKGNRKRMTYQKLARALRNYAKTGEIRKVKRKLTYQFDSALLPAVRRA
ETV5, sequence (P41161 whole entry): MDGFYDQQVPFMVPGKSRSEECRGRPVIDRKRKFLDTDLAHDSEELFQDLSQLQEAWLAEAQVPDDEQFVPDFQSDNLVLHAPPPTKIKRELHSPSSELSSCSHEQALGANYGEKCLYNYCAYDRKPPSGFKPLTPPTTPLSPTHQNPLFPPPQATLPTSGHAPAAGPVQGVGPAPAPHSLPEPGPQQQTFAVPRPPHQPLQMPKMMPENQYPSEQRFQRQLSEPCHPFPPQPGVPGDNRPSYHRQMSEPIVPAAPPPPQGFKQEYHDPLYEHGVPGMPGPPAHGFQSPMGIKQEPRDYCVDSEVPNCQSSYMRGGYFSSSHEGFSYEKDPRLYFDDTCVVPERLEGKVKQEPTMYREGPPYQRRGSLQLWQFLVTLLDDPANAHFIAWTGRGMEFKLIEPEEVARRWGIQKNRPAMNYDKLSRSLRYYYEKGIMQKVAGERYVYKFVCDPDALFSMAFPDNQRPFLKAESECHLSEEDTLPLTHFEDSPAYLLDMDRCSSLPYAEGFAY
ELF1, sequence (P32519 whole entry): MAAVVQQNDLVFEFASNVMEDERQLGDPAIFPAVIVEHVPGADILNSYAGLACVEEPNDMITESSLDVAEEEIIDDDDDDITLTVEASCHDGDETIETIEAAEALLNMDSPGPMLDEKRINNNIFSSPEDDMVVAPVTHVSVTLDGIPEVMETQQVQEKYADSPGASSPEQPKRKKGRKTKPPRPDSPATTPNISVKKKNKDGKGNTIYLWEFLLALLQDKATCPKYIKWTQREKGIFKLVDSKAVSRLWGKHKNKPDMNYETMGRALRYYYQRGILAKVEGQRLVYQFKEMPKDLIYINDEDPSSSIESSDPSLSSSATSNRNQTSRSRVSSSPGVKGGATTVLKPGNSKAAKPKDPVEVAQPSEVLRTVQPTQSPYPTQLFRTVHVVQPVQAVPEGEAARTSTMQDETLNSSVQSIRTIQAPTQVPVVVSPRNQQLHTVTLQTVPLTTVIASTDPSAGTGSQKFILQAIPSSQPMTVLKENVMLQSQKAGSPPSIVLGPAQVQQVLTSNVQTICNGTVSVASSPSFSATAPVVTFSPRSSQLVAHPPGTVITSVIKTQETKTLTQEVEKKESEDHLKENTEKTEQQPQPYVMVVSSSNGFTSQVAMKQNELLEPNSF

For TCCAAA, the binding signal in the assay with FLI1 was 1.08 fold enrichment (6-mer frequency, TF over GST control); in the assay with ELK1 it was 1.18 fold enrichment (6-mer frequency, TF over GST control); with GABPA, 1.31 fold enrichment (6-mer frequency, TF over GST control); with ERG, 1.19 fold enrichment (6-mer frequency, TF over GST control); in the assay with ELF1, 1.18 fold enrichment (6-mer frequency, TF over GST control); with EHF, 1.1 fold enrichment (6-mer frequency, TF over GST control). Moreover, the binding signal in the assay with SPI1 was 1.12 fold enrichment (6-mer frequency, TF over GST control); with SPIB, 1.17 fold enrichment (6-mer frequency, TF over GST control); with ELK3 it was 1.17 fold enrichment (6-mer frequency, TF over GST control); in the assay with FEV, 1.18 fold enrichment (6-mer frequency, TF over GST control); with ETV5, 1.12 fold enrichment (6-mer frequency, TF over GST control); with HSF1, 1.3 fold enrichment (6-mer frequency, TF over GST control). Also, the binding signal with SPIC was 1.11 fold enrichment (6-mer frequency, TF over GST control); with ELF4, 1.25 fold enrichment (6-mer frequency, TF over GST control); with ELK4, 1.17 fold enrichment (6-mer frequency, TF over GST control); in the assay with ETV2, 1.01 fold enrichment (6-mer frequency, TF over GST control); with ELF3 it was 1.16 fold enrichment (6-mer frequency, TF over GST control); in the assay with CRX, 1.26 fold enrichment (6-mer frequency, TF over GST control). Further, the binding signal with ETV1 is 1.1 fold enrichment (6-mer frequency, TF over GST control).
